This note sets out measurements from the OligoGym collection.
Note: reference of the scale not given here.

For the first assay, the target named is LIMK2. The assay is described as follows: pooled miR-30 sensor sort-seq; sequence = guide strand. Conditions: shRNA.
Regarding TACTTGATGGTGACCTTCCCTT, the sensor-assay potency score (higher = more potent) was -0.173.

TTCACTTGCACAGTGGTGGCGT came in with a sensor-assay potency score (higher = more potent) of 0.835.

TCGAGTAACAGATTCCTCCTGG gave a sensor-assay potency score (higher = more potent) of 1.05.

TTGTCCAACTTGATGAGGCAGT came in with a sensor-assay potency score (higher = more potent) of -0.14.

TACAGCACACCAATGAACTTGA showed a sensor-assay potency score (higher = more potent) of -0.145.

Take ATGAACTTGAGCACATTGGGGT: the sensor-assay potency score (higher = more potent) is -0.105.

The next assay deals with LIN54. Described as above. Particulars: shRNA.
In the case of TTTTAAGACATCCTGATCGTTT, the sensor-assay potency score (higher = more potent) is -0.141.

TAAACATACTAGATTGAGGTGC showed a sensor-assay potency score (higher = more potent) of -0.0512.

Take TACAACTATAGAGTCCTTGTAG: the sensor-assay potency score (higher = more potent) worked out at 0.323.

In turn, TTAGTAAGTACTACACAGGAAG gave a sensor-assay potency score (higher = more potent) of -0.992.

In turn, TAGTCTTTTAAAATCATTGAAT showed a sensor-assay potency score (higher = more potent) of -0.779.

TTATGTAACATTCTGTCTGCAG yielded a sensor-assay potency score (higher = more potent) of 0.565.

TACAATTTCAAACACAGTGATT gave a sensor-assay potency score (higher = more potent) of -0.963.

Sequence TTTCTTTAAAAGATAGTCCTTT returned a sensor-assay potency score (higher = more potent) of 0.288.

In the case of TTGTCTGTCCTGTAACTGCTTT, the sensor-assay potency score (higher = more potent) was -0.449.

The sequence TTTACAAGCAAAACATTCGTAA yielded a sensor-assay potency score (higher = more potent) of -0.274.

In the next assay the target is LIN7C. The description is as above. Particulars: shRNA.
Take TCTATCAGCAATTCCACCTGGA: the sensor-assay potency score (higher = more potent) was determined as 1.09.

Turning to TTTTCTTACAATCATTGGCATT, the sensor-assay potency score (higher = more potent) is -1.46.

Sequence TAATATTGAATCCAAGGCCCTC came in with a sensor-assay potency score (higher = more potent) of -0.834.

For TCTACAAATATCTCTCTCCAGC, the sensor-assay potency score (higher = more potent) is -1.02.

The sequence TTTCTTCTAAGACTTTGGGTGT gave a sensor-assay potency score (higher = more potent) of -0.276.

TAGCGTTCGCTCTCACTTCAGG: the sensor-assay potency score (higher = more potent) is -0.712.

On to TAACCTTTCCTTGTGCGGCTTT, for which the sensor-assay potency score (higher = more potent) was determined as 0.0216.

TTGCTCTACAAATATCTCTCTC came in with a sensor-assay potency score (higher = more potent) of -0.491.

With TTTTGGTAGCTCAACAACTCGA, the sensor-assay potency score (higher = more potent) is -0.544.

In turn, TTCACTTTGAAGGACTCTTTGC displayed a sensor-assay potency score (higher = more potent) of -0.329.

The next assay has as its target LINGO4. The description is as above. Particulars: shRNA.
Sequence TTGAGAGCTGGTTGTAGCTGAG came in with a sensor-assay potency score (higher = more potent) of -0.0336.

Consider TTGCCAGACAGCCTCAAGGTGA, for which the sensor-assay potency score (higher = more potent) is -1.39.

For ATATCCAGTTCTCTAAGCCTTA, the sensor-assay potency score (higher = more potent) is -0.907.

The sequence TGAGGTGGTACAGTGCTTGGAA had a sensor-assay potency score (higher = more potent) of 0.431.

TGTGATGTTTGACCCGACCTTT yielded a sensor-assay potency score (higher = more potent) of -0.94.

As for TTTGACCCGACCTTTGCCCTTG, the sensor-assay potency score (higher = more potent) was -0.241.

TCTAGGACCCTTACTCTCCCAG: the sensor-assay potency score (higher = more potent) is -0.898.

In turn, ATCTAGGAAGAGAACAATCTGG gave a sensor-assay potency score (higher = more potent) of -0.599.

TAGCTGAGGTCCAATTCCTGGA registered a sensor-assay potency score (higher = more potent) of -0.789.

The sequence TTATCTGCCACATCCAGGAGGT showed a sensor-assay potency score (higher = more potent) of -0.12.

TAGCTCCTGGAGCCGCACCAGG came in with a sensor-assay potency score (higher = more potent) of -1.44.

As to TTCCACCTGGATGACTTCCAGC, the sensor-assay potency score (higher = more potent) was -1.16.
